Data published in PubChem BioAssay AID1159580 (chemical genetic matrix, 2015).
Where “and” joins values, the source holds several entries; their conditions need not be identical. Equal entries are not always repeated. Among all 5,500 compounds or so, about 2,000 (36%) were called active. Another 18% or so got no clear call; they are omitted. Cut-off read from the data, not from the text of the source: active = normalized growth mostly below about 0.91 (no sharp cut-off); inconclusive = no clear call, values can overlap the other calls; inactive = mostly above about 0.92. The list shows a part of the results.

Assay: chemical genetic growth profiling, strain panel (AID 1159580);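 note: tested at 20 µM; growth read once vehicle control cultures reached saturation at 30 °C; 1 = growth at the plate median or of vehicle wells; lower values mean less growth of the strain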
Conditions: S. cerevisiae deletion strains, growth OD

Measured: normalized growth

CCCCC1C(=O)N(c2ccccc2)N(c2ccc(O)cc2)C1=O (stereo not given)
inactive: locus YAL021C, strain ccr4, hits give low values 1.02 | locus YAL026C, strain drs2, hits give low values 0.998 | locus YAL030W, strain snc1, hits give low values 1 | locus YBL061C, strain skt5, hits give low values 0.999 | locus YBR009C, strain hhf1, hits give low values 0.998 | locus YBR021W, strain FUR4, hits give low values 0.995 | locus YBR023C, strain chs3, hits give low values 1 | locus YBR171W, strain sec66, hits give low values 1.01 | locus YBR229C, strain ROT2, hits give low values 0.953 | locus YBR231C, strain swc5, hits give low values 1 | locus YBR279W, strain paf1, hits give low values 0.993 | locus YCL011C, strain gbp2, hits give low values 1.01 | locus YCL016C, strain dcc1, hits give low values 1.01 | locus YCL029C, strain bik1, hits give low values 0.969 | locus YCL061C, strain MRC1, hits give low values 1.01 | locus YCL069W, strain vba3, hits give low values 1 | locus YCR088W, strain abp1, hits give low values 1.01 | locus YDL005C, strain med2, hits give low values 0.995 | locus YDL035C, strain GPR1, hits give low values 0.972 | locus YDL040C, strain nat1, hits give low values 0.997 | locus YDL074C, strain BRE1, hits give low values 0.947 | locus YDL101C, strain DUN1, hits give low values 0.98 | locus YDL134C, strain PPH21, hits give low values 0.999 | locus YDL185W, strain tfp1, hits give low values 0.974 | locus YDL192W, strain arf1, hits give low values 0.984 | locus YDR001C, strain nth1, hits give low values 0.995 | locus YDR069C, strain doa4, hits give low values 0.988 | locus YDR101C, strain arx1, hits give low values 1.01 | locus YDR137W, strain rgp1, hits give low values 0.98 | locus YDR150W, strain NUM1, hits give low values 0.979 | locus YDR159W, strain sac3, hits give low values 1 | locus YDR162C, strain NBP2, hits give low values 0.99 | locus YDR195W, strain ref2 0.987 | locus YDR297W, strain sur2, hits give low values 1.01 | locus YDR318W, strain mcm21, hits give low values 0.994 | locus YDR334W, strain swr1, hits give low values 1.01 | locus YDR335W, strain msn5, hits give low values 1.01 | locus YDR388W, hits give low values 0.998 | locus YDR392W, strain spt3, hits give low values 1.01 | locus YDR502C, strain sam2, hits give low values 0.99 | locus YEL003W, strain gim4, hits give low values 0.998 | locus YEL037C, strain rad23, hits give low values 1 | locus YEL061C, strain CIN8 (second series), hits give low values 1 | locus YEL061C, strain CIN8, hits give low values 0.987 | locus YER015W, strain faa2, hits give low values 0.996 | locus YER016W, strain bim1, hits give low values 0.998 | locus YER110C, hits give low values 0.965 | locus YER111C, strain swi4, hits give low values 1 | locus YER155C, strain BEM2 (second series), hits give low values 1.04 | locus YER155C, strain BEM2, hits give low values 0.997 | locus YER167W, strain BCK2, hits give low values 0.987 | locus YFR010W, strain ubp6, hits give low values 1.01 | locus YGL078C, strain dbp3, hits give low values 0.995 | locus YGL086W, strain mad1, hits give low values 0.963 | locus YGL167C, strain pmr1, hits give low values 1 | locus YGL173C, strain kem1, hits give low values 0.983 | locus YGL227W, strain vid30, hits give low values 1.01 | locus YGL240W, strain doc1, hits give low values 1 | locus YGL248W, strain PDE1, hits give low values 0.97 | locus YGL253W, strain hxk2, hits give low values 1.01 | locus YGR135W, strain pre9, hits give low values 0.988 | locus YGR229C, strain SMI1, hits give low values 0.992 | locus YGR252W, strain gcn5, hits give low values 0.893 | locus YHR013C, strain ard1, hits give low values 1 | locus YHR027C, strain rpn1, hits give low values 0.999 | locus YHR030C, strain SLT2, hits give low values 0.999 and 0.974 | locus YHR079C, strain IRE1 (second series), hits give low values 0.997 | locus YHR079C, strain IRE1, hits give low values 0.973 | locus YHR094C, strain hxt1, hits give low values 0.993 | locus YHR129C, strain ARP1, hits give low values 0.982 | locus YHR142W, strain chs7, hits give low values 1.01 | locus YHR200W, strain rpn10, hits give low values 0.988 | locus YIL066C, strain RNR3, hits give low values 0.976 | locus YIL073C, strain SPO22, hits give low values 1.01 | locus YIL125W, strain kgd1, hits give low values 0.985 | locus YIR030C, strain dcg1, hits give low values 0.983 | locus YJL092W, strain hpr5, hits give low values 1.01 | locus YJL095W, strain BCK1 (second series), hits give low values 1.01 | locus YJL095W, strain BCK1, hits give low values 1 and 0.992 | locus YJL115W, strain asf1, hits give low values 1.01 | locus YJL129C, strain trk1, hits give low values 0.997 | locus YJL134W, strain LCB3, hits give low values 0.988 | locus YJL154C, strain vps35, hits give low values 1 | locus YJL164C, strain tpk1, hits give low values 0.994 | locus YJL166W, strain qcr8, hits give low values 1.01 | locus YJL168C, strain set2, hits give low values 0.994 | locus YJL187C, strain SWE1 (second series), hits give low values 0.98 | locus YJL187C, strain SWE1, hits give low values 1 | locus YJR043C, strain POL32, hits give low values 0.999 | locus YJR066W, strain TOR1, hits give low values 0.93
